Experiment [1] is described as follows: CCTE_Padilla_ZF_Score.Tail: CCTE's 144 Hour Post-fertilization zebrafish Assay Score for Tail Malformation, Padilla Lab (AID 2284414). The procedure, abridged: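 Wild-type zebrafish embryos, one per well in 200 uL 10% Hanks', dosed at 6-8 hpf, sealed, and kept at 26 C on a 14:10 h light cycle. Chemical was rinsed out at 5 dpf. Blinded brightfield scoring of tail defects followed at 6 dpf.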

A short description of experiment [2]: CCTE_Padilla_ZF_Score.Blood_pooling: CCTE's 144 Hour Post-fertilization zebrafish Assay Score for Blood Pooling, Padilla Lab (AID 2284415). The essentials:
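Wild-type outbred zebrafish embryos, one per well in 10% Hanks', exposed from 6–8 hpf in sealed plates at 26C on 14:10 h light:dark, rinsed at 5 dpf. Blinded stereomicroscope scoring of blood pooling at 6 dpf; gain-of-signal versus DMSO.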

A short description of experiment [3]: CCTE_Padilla_ZF_Score.Any: CCTE's 144 Hour Post-fertilization zebrafish Assay Score for Any Mortality or Malformation, Padilla Lab (AID 2284416). The procedure, abridged:
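Wild-type zebrafish embryos with chorions, one per well in 10% Hanks' from 6–8 hpf, dosed in sealed plates at 26 C, 14:10 h light:dark; rinsed at 5 dpf; blinded scoring at 6 dpf for death or malformation, versus DMSO.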

Experiment [4] concerns SRY-box transcription factor 17 (SOX17) Protein Expression, Deisenroth Lab, SOX17 (gene 64321). The experiment in a line: CCTE_Deisenroth_DEVTOX-GLR_Endo_SOX17: CCTE's DevTox GLR-Endo Assay Evaluation of SRY-box transcription factor 17 (SOX17) Protein Expression, Deisenroth Lab (AID 2284413). The essentials:
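RUES2-GLR human pluripotent cells were differentiated toward endoderm for 48 h and received two compound doses 24 h apart (1 nM - 200 uM, 10 points). High-content imaging of fixed cells gave the percent SOX17+ cells per cell count, expressed as percent change versus 0.2% DMSO.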

The test system of experiment [5] is Brachyury (BRA) Protein Expression, TBXT (gene 6862). Kind of experiment: CCTE_Deisenroth_DEVTOX-GLR_Endo_BRA: CCTE's DevTox GLR-Endo Assay Evaluation of Brachyury (BRA) Protein Expression, Deisenroth Lab (AID 2284417). The essentials: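 RUES2-GLR human pluripotent cells, seeded 24 h, then differentiated 48 h in defined media with two chemical exposures 24 h apart (10-point series, 1 nM - 200 uM). Fixed, nuclear-stained, imaged; endpoint is percent BRA+ cells minus 0.2% DMSO control.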

Experiment [6] in a line: CCTE_Deisenroth_DEVTOX-GLR_Endo_CellCount: Viability Assessment in CCTE's DevTox GLR-Endo Assay, Deisenroth Lab (AID 2284420). The procedure, abridged:
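RUES2-GLR human pluripotent cells seeded 24 h, then differentiated 48 h with two chemical exposures at 24 h intervals (10-point, 1 nM - 200 uM). Fixed, nuclear-stained, imaged; nuclei counts give % change in cell count versus 0.2% DMSO.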

The test system of experiment [7] is SRY-box transcription factor 17 (SOX17) Protein Expression, Deisenroth Lab, SOX17 (gene 64321). The experiment in a line: CCTE_Deisenroth_DEVTOX-GLR_Pluri_SOX17: CCTE's DevTox GLR-Pluri Assay Evaluation of SRY-box transcription factor 17 (SOX17) Protein Expression, Deisenroth Lab (AID 2284427; active means hit-call score of the fitted dose curve at least 0.9, where 1 is the maximum). The procedure, abridged: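 RUES2-GLR human pluripotent cells were seeded 24 h, then differentiated 48 h in defined media with two chemical exposures 24 h apart (10-point series, 1 nM - 200 uM). Fixed, nuclear-stained cells were imaged; %SOX17+ cells minus 0.2% DMSO control reported.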

For experiment [8], the system named is SRY-box transcription factor 2 (SOX2) Protein Expression, Deisenroth Lab, SOX2 (gene 6657). The experiment in a line: CCTE_Deisenroth_DEVTOX-GLR_Pluri_SOX2: CCTE's DevTox GLR-Pluri Assay Evaluation of SRY-box transcription factor 2 (SOX2) Protein Expression, Deisenroth Lab (AID 2284428). The essentials:
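Human pluripotent RUES2-GLR cells were seeded 24 h, then differentiated 48 h in defined media with two chemical doses at 24-h intervals (10-point, 1 nM–200 uM). Nuclear-stained cells were imaged; SOX2+ cells/cell count gave percent change versus 0.2% DMSO control.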

The subject of experiment [9] is Brachyury (BRA) Protein Expression, Deisenroth Lab, TBXT (gene 6862). Kind of experiment: CCTE_Deisenroth_DEVTOX-GLR_Pluri_BRA: CCTE's DevTox GLR-Pluri Assay Evaluation of Brachyury (BRA) Protein Expression, Deisenroth Lab (AID 2284429; active means hit-call score of the fitted dose curve at least 0.9, where 1 is the maximum). The procedure, abridged:
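RUES2-GLR human pluripotent cells differentiated 48 hours with two chemical exposures 24 hours apart, 10-point series 1 nM–200 uM. Fixed, nuclear-stained, imaged; endpoint is percent BRA+ cells minus 0.2% DMSO control.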

Experiment [10] in a line: CCTE_Deisenroth_DEVTOX-GLR_Pluri_CellCount: Viability Assessment in CCTE's DevTox GLR-Pluri Assay Evaluation of Total Cell Counts, Deisenroth Lab (AID 2284430). The procedure, abridged:
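RUES2-GLR human pluripotent cells, seeded 24 h, then differentiated 48 h with two chemical exposures 24 h apart; 10-point series 1 nM - 200 uM. Fixed, nuclear-stained, imaged (5 fields/well); nuclei count as % change vs 0.2% DMSO.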

Inconclusive results are not listed. Calls of active or inactive are those of the source. How the source made its calls, unless noted: active means hit-call score of the fitted dose curve at least 0.9, where 1 is the maximum; inactive means score below 0.9.

On to `C=CCOC(F)(C(F)(F)F)C(F)(F)F`, for which the result in experiment [1], in [2] and in [3] was inactive.

For `NC(=O)c1ccc(N)nc1`, the AC50 in [4] was 21 µM (active); in experiment [5], 68.7 µM (active); in experiment [6], 30.6 µM (active); in experiment [8] it was 38.1 µM (active); in [9] it was 100 µM (active). Also, the compound was classed as inactive in experiment [7] and in experiment [10].

Consider `O=S(=O)(F)C(F)(F)C(F)(F)C(F)(F)C(F)(F)F`, for which the compound was called inactive in experiment [1], in [2] and in experiment [3].

For `CC(F)(F)CC(F)(F)F`, the result in experiment [1], in experiment [2] and in experiment [3] was inactive.

Consider `COC(F)(C(F)(F)C(F)(F)F)C(F)(C(F)(F)F)C(F)(F)F` (centres undefined), for which the result in [1], in [2] and in [3] was inactive.

The values above are taken from PubChem BioAssay (EPA / NIEHS).
